For some of these results: Entries with a potency or affinity are not part of this list. Results filed as inconclusive are left out. Some of the results follow. Active and inactive are the calls of the source. Unless noted, how the calls were made is not given here.

The text below walks through data of PubChem BioAssay.

Assay [1] can be described thus: general cell-killing toxicity readout – plate reader, dry powder samples, cytotoxicity control for PAX8 inhibitor project, dose response (AID 743021).
Assay [2] in a line: toxicity toward immortalized ovarian surface epithelium – cell-based, plate reader, dry powder samples, cytotoxicity control for PAX8 inhibitor project, dose response (AID 743045).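 Further: 0% = neutral control median and -100% = positive control median; more negative values mean more cell killing.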
Assay [3] is described as follows: A2780 cell killing – plate reader, dry powder samples, cytotoxicity control, dose response (AID 743046).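 Further: 0% = neutral control wells and -100% = cytotoxic reference compound.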
Assay [4] can be described thus: Ring1 de-repression measured by qPCR – cell-based, mouse ESC, RT-qPCR, cherry-pick, esBAF inhibitor project, confirmation (AID 743176;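 active means Ring1 gene expression raised more than 2-fold over untreated cells in both replicates at either tested dose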;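 further: Ring1 transcript normalised to actin housekeeping signal by TaqMan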). The note with it: mouse ESC E14, Ring1 mRNA RT-qPCR fold change, stronger effect = higher value. Background: Real-time PCR tracks product formation cycle by cycle.
Assay [5] is described as follows: Fgf4 repression measured by qPCR – cell-based, mouse ESC, RT-qPCR, cherry-pick, esBAF inhibitor project, confirmation (AID 743177;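 active means Fgf4 expression under 0.8 fold of control in both repeat measurements at one or both tested doses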;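 further: Fgf4 transcript normalised to actin in duplex TaqMan qPCR; cells exposed to compound for 24 h before lysis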). Particulars: mouse ESC E14, Fgf4 mRNA qPCR fold change, stronger effect = lower value.
Assay [6] is described as follows: Bmi1 mRNA increase in mouse ESCs – cell-based, RT-qPCR, mouse ESC, single point, cherry-pick, confirmation (AID 743180;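 active means Bmi1 expression fold change above 6 at either tested concentration, seen in replicate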). Particulars: mouse ESC E14, Bmi1 mRNA qPCR fold, stronger effect = higher value.
Assay [7] in a line: viability loss in A549 cells – cell-based, plate reader, single point, cherry-pick, cytotoxicity control (AID 743188). Particulars: at 25 µM.
Assay [8] is described as follows: viability loss in HepG2 cells – cell-based, plate reader, single point, cherry-pick, cytotoxicity control (AID 743189; in the data active means activity change below about -50%). The note with it: at 25 µM, stronger effect = lower value.
Assay [9] in a line: viability loss in HEK293 cells – cell-based, plate reader, single point, cherry-pick, cytotoxicity control (AID 743190; in the data active means activity change below about -38%, passing the limit was not always enough). Particulars: at 25 µM.
Assay [10] can be described thus: IGROV1 cell killing – plate reader, dry powder samples, PAX8 inhibitor project, dose response (AID 743043).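 Further: more negative means fewer viable cells or more cytotoxicity.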
Assay [11] is described as follows: OVCAR-3 cell viability loss – plate reader, dry powder samples, PAX8 inhibitor project, dose response (AID 743044). The note with it: max activity: at 35 µM, stronger effect = lower value unless noted.
Assay [12] in a line: A549 cell cytotoxicity, dose response, cytotoxicity control, plate reader, cherry-pick, antagonist series (AID 743412).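 Further: 0% = neutral control wells and -100% = positive control wells.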
Assay [13] can be described thus: toxicity toward HepG2 liver cells – cell-based, plate reader, cherry-pick, antagonist series, cytotoxicity control, dose response (AID 743416).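 Further: 0% = neutral control wells and -100% = positive control wells.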
A short description of assay [14]: OVCAR8 cell viability loss – plate reader, dry powder samples, PAX8 project, dose response (AID 743197).

In the case of `COc1cccc(N2CCN(C(=O)c3ccc(CS(=O)c4ccccc4Cl)o3)CC2)c1` (centres undefined), the result in [1] was inactive.

Regarding `N#C[C@H]1N[C@H](CO)[C@@H]1c1ccc(C#Cc2ccccc2F)cc1`, the call in assay [1], in [2] and in assay [3] was inactive.

For `O=C(c1cc(-c2ccc(Cl)cc2)on1)N1CCN(c2ccccc2)CC1`, the fold change was 1.25 in assay [4] (Ring1 fold increase, at 7 µM); 1.06 (inactive) in assay [4] (at 33 µM); 1.17 in [6] (Bmi1 de-repression, at 7 µM); 1.27 (inactive) in assay [6] (at 33 µM). Also, the Fgf4 expression fold change in assay [5] (Fgf4 expression, at 7 µM) is 1.02; in assay [5] (at 33 µM), 0.994 (inactive). Besides, the cell viability change % (negative = cytotoxic) in assay [7] was -16.6% (inactive). Besides, the activity change, negative = inhibition is 9.34% (inactive) in assay [8] and -19.5% (inactive) in assay [9].

Consider `C[C@@H]1CN([C@H](C)CO)C(=O)c2cc(NS(=O)(=O)c3ccccc3)ccc2O[C@@H](C)CCCCO[C@@H]1CN(C)Cc1ccc(C(F)(F)F)cc1`, for which the outcome in assay [2] was inactive.

On to `CCCC(=O)NC(c1ccc(C(C)C)cc1)c1ccc2cccnc2c1O` (centres undefined), for which the result in assay [1] was inactive.

With `Cn1nnnc1Sc1ncnc2scc(-c3cccc(S(C)(=O)=O)c3)c12`, in assay [1], the compound was classed as inactive.

Consider `N#C[C@@H]1[C@@H](c2ccc(C3=CCCCC3)cc2)[C@@H](CO)N1C(=O)NC1CCCCC1`, for which the compound was called inactive in assay [1], in [10], in assay [11], in assay [2] and in assay [3].

Take `O=C(Nc1cccc(-c2ccc(N3CCCCC3)nn2)c1)C(F)(F)F`: the outcome in assay [1] was inactive.

As for `COc1cccc(C#Cc2ccc([C@@H]3[C@@H](C#N)N(C(=O)C4CCCC4)[C@@H]3CO)cc2)c1`, the result in assay [1], in [10], in assay [11], in assay [2] and in assay [3] was inactive.

For the compound `CN(C(=O)OC(C)(C)C)c1ccc(-c2nc3ccccc3s2)cc1`, the compound was called inactive in [1] and in assay [12].

Turning to `Brc1ccc(-n2cc(-c3ccccc3)c3c(NN4CCOCC4)ncnc32)cc1`, the compound was called inactive in [1].

`O=C(O)c1cccc(COc2ccc3c(c2)CCC3)c1`: the compound was classed as inactive in [1] and in assay [13].

For `Cc1cc(C(C)(C)C)cc(C)c1Cn1c2[n+](c3ccc(C(F)(F)F)cc31)CCCCC2`, the outcome in assay [1] was inactive.

Consider `COC(=O)[C@@]1(CCS(=O)(=O)c2ccccc2)N=C(c2ccc(OCCCO)cc2)O[C@H]1c1ccccc1`, for which the call in assay [1], in assay [10], in [2] and in [3] was inactive.

As for `Clc1cccc(Cl)c1Cn1nnc(-c2cccs2)n1`, the fold change was 1.24 in assay [4] (Ring1 fold increase, at 7 µM); 0.998 (inactive) in [4] (at 33 µM); 1.24 in assay [6] (Bmi1 de-repression, at 7 µM); 1.5 (inactive) in [6] (at 33 µM). Besides, the Fgf4 expression fold change in assay [5] (Fgf4 expression, at 7 µM) was 1.02; in [5] (at 33 µM), 0.892 (inactive). Besides, the cell viability change % (negative = cytotoxic) in assay [7] was -14.2% (inactive). Also, the activity change, negative = inhibition was -32% (inactive) in assay [8] and -18.7% (inactive) in assay [9].

As to `O=C(Nc1ccc(OCC(F)(F)C(F)F)c(C(F)(F)F)c1)c1ccccc1O`, the result in assay [1], in [2] and in [3] was inactive.

Turning to `Cc1c(Nc2cc(Cl)c3nonc3c2[N+](=O)[O-])c(=O)n(-c2ccccc2)n1C`, the outcome in assay [1] was inactive.

Take `C[C@H](O)[C@@H]1CN2CCc3c([nH]c4ccc(-c5ccc6c(c5)OCO6)cc34)[C@@H]2C[C@@H]1N(C)C(=O)NC1CCCCC1`: the compound was called inactive in [1].

For `N#C[C@H]1[C@@H](c2ccc(C3=CCCC3)cc2)[C@@H](CO)N1C(=O)NC1CCCCC1`, the compound was classed as inactive in assay [1], in [10], in [11] and in assay [3].

Turning to `O=C(CCCN1C(=O)/C(=C\c2ccccc2OC(F)F)SC1=S)Nc1cccnc1`, the compound was classed as inactive in assay [1] and in assay [3].

`O=C(CCCN1C(=O)/C(=C\c2cccc(Br)c2)SC1=S)Nc1ccccn1`: the call in assay [1] and in assay [3] was inactive.

With `COc1ccc(CCNc2nnc(Sc3nnnn3-c3ccccc3)s2)cc1OC`, the result in assay [1] was inactive.

For `CN1c2ccccc2N(C)C1(C)c1ccccc1`, the result in assay [1] was inactive.

Consider `Cc1cc(C2=NNC(=NC3CC3)SC2)c(C)n1-c1ccccc1F`, for which, in assay [1], the outcome was inactive.

With `CCOC(=O)c1c(-c2ccc(F)cc2)csc1NC(=O)CN1C(=O)NC2(CCCCC2C)C1=O` (centres undefined), the result in assay [1] was inactive.

Turning to `COc1ccccc1C#Cc1ccc([C@H]2[C@@H](CO)N(C(=O)C3CCCC3)[C@H]2C#N)cc1`, the compound was called inactive in assay [2] and in assay [3].

`N#C[C@@H]1[C@@H](c2ccc(C#Cc3ccccc3F)cc2)[C@@H](CO)N1C(=O)C1CCCC1`: the compound was classed as inactive in assay [3].

Turning to `COc1cccc(C#Cc2ccc([C@@H]3[C@@H](C#N)N(C(=O)C4CCCCC4)[C@@H]3CO)cc2)c1`, the call in assay [1], in assay [10], in assay [11], in [2] and in assay [3] was inactive.

For `C#CCN(C[C@@H]1[C@@H](OC(=O)NCC2CCCCC2)[C@@H](OC(=O)NCC2CCCCC2)Cn2c(=O)ccc(=O)n21)S(=O)(=O)c1ccc(C)cc1`, the result in assay [1] was inactive.

Regarding `O=C(NN=Cc1ccc2c(c1)CCC2)c1ccccc1O`, the fold change in [4] (Ring1 fold increase, at 7 µM) was 1.13; in assay [4] (at 33 µM) it was 1.24 (inactive); in [6] (Bmi1 de-repression, at 7 µM), 1.51; in assay [6] (at 33 µM), 1.77 (inactive). Besides, the Fgf4 expression fold change in assay [5] (Fgf4 expression, at 7 µM) is 0.906; in [5] (at 33 µM), 0.972 (inactive). In [7], the cell viability change % (negative = cytotoxic) was -5.69% (inactive). For the same compound, the activity change, negative = inhibition in assay [8] is -32.1% (inactive); in [9] it was 0.295% (inactive).

As for `COc1cc(-c2cnc3c(NC=O)cc(-c4ccccc4)cn23)cc(OC)c1OC`, the compound was classed as inactive in [1].

Regarding `C[C@@H]1CN([C@@H](C)CO)S(=O)(=O)c2ccc(C#CC3CCCC3)cc2O[C@H]1CN(C)Cc1cccnc1`, the compound was classed as inactive in assay [10], in [2] and in assay [14].

Consider `COc1cc2ccccc2cc1C(=O)Nc1ccccc1C`, for which the fold change in assay [4] (Ring1 fold increase, at 7 µM) is 1.25; in assay [4] (at 33 µM), 0.965 (inactive); in [6] (Bmi1 de-repression, at 7 µM), 1.37; in [6] (at 33 µM) it was 1.49 (inactive). The Fgf4 expression fold change was 0.978 in assay [5] (Fgf4 expression, at 7 µM) and 0.878 (inactive) in assay [5] (at 33 µM). Also, the cell viability change % (negative = cytotoxic) in assay [7] was -15.3% (inactive). In addition, the activity change, negative = inhibition in [8] was -26.3% (inactive); in [9], -24.6% (inactive).
